In PubChem BioAssay AID1159580 (chemical genetic matrix, 2015):
Where “and” joins values, the source holds several entries; their conditions need not be identical. Identical values can stand only once. Among all 5,500 compounds or so, about 2,000 (36%) were called active. About 18% were inconclusive and are not listed. Rule as the data show it: active = normalized growth mostly below about 0.91 (no sharp cut-off); inconclusive = no clear call, values can overlap the other calls; inactive = mostly above about 0.92. The list shows a part of the results.

Assay: chemical genetic growth profiling, strain panel (AID 1159580);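 also: tested at 20 µM; growth read once vehicle control cultures reached saturation at 30 °C; 1 = growth at the plate median or of vehicle wells; lower values mean less growth of the strain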
Settings: S. cerevisiae deletion strains, growth OD

Measured: normalized growth

Cc1cccc(N(C)C(=S)Oc2ccc3ccccc3c2)c1
inactive: locus YAL013W, strain DEP1, hits give low values 0.968 | locus YAL021C, strain ccr4, hits give low values 0.952 | locus YAL026C, strain drs2, hits give low values 0.995 | locus YAL030W, strain snc1, hits give low values 0.996 | locus YBL061C, strain skt5, hits give low values 0.994 | locus YBR009C, strain hhf1, hits give low values 1.02 | locus YBR021W, strain FUR4, hits give low values 0.964 | locus YBR023C, strain chs3, hits give low values 0.981 | locus YBR171W, strain sec66, hits give low values 0.985 | locus YBR229C, strain ROT2, hits give low values 0.943 | locus YBR231C, strain swc5, hits give low values 0.973 | locus YBR279W, strain paf1, hits give low values 1.01 | locus YCL011C, strain gbp2, hits give low values 1 | locus YCL016C, strain dcc1, hits give low values 0.986 | locus YCL029C, strain bik1, hits give low values 0.967 | locus YCL069W, strain vba3, hits give low values 0.989 | locus YCR088W, strain abp1, hits give low values 0.995 | locus YDL005C, strain med2, hits give low values 0.998 | locus YDL035C, strain GPR1, hits give low values 0.979 | locus YDL040C, strain nat1, hits give low values 1.01 | locus YDL074C, strain BRE1, hits give low values 0.948 | locus YDL101C, strain DUN1, hits give low values 0.979 | locus YDL134C, strain PPH21, hits give low values 0.992 | locus YDL185W, strain tfp1, hits give low values 0.915 | locus YDL192W, strain arf1, hits give low values 0.976 | locus YDR001C, strain nth1, hits give low values 0.99 | locus YDR069C, strain doa4, hits give low values 0.985 | locus YDR101C, strain arx1, hits give low values 0.978 | locus YDR150W, strain NUM1, hits give low values 0.971 | locus YDR159W, strain sac3, hits give low values 0.935 | locus YDR162C, strain NBP2, hits give low values 1.01 | locus YDR195W, strain ref2 0.967 | locus YDR297W, strain sur2, hits give low values 0.984 | locus YDR318W, strain mcm21, hits give low values 0.982 | locus YDR334W, strain swr1, hits give low values 1.04 | locus YDR335W, strain msn5, hits give low values 1.01 | locus YDR388W, hits give low values 0.99 | locus YDR392W, strain spt3, hits give low values 0.894 | locus YDR502C, strain sam2, hits give low values 0.983 | locus YEL003W, strain gim4, hits give low values 1 | locus YEL037C, strain rad23, hits give low values 0.99 | locus YEL061C, strain CIN8 (second series), hits give low values 0.989 | locus YEL061C, strain CIN8, hits give low values 0.987 | locus YER015W, strain faa2, hits give low values 0.991 | locus YER016W, strain bim1, hits give low values 0.993 | locus YER110C, hits give low values 0.983 | locus YER111C, strain swi4, hits give low values 1.01 | locus YER155C, strain BEM2 (second series), hits give low values 1.02 | locus YER155C, strain BEM2, hits give low values 0.979 | locus YER167W, strain BCK2, hits give low values 0.976 | locus YFR010W, strain ubp6, hits give low values 1.01 | locus YGL078C, strain dbp3, hits give low values 0.98 | locus YGL086W, strain mad1, hits give low values 0.962 | locus YGL167C, strain pmr1, hits give low values 0.984 | locus YGL173C, strain kem1, hits give low values 0.985 | locus YGL227W, strain vid30, hits give low values 1.02 | locus YGL240W, strain doc1, hits give low values 0.951 | locus YGL248W, strain PDE1, hits give low values 0.974 | locus YGL253W, strain hxk2, hits give low values 0.986 | locus YGR078C, strain PAC10, hits give low values 0.979 | locus YGR135W, strain pre9, hits give low values 0.997 | locus YGR252W, strain gcn5, hits give low values 1.02 | locus YHR013C, strain ard1, hits give low values 1 | locus YHR027C, strain rpn1, hits give low values 0.989 | locus YHR030C, strain SLT2, hits give low values 0.986 and 0.935 | locus YHR079C, strain IRE1 (second series), hits give low values 0.984 | locus YHR079C, strain IRE1, hits give low values 0.941 | locus YHR094C, strain hxt1, hits give low values 0.981 | locus YHR129C, strain ARP1, hits give low values 0.969 | locus YHR142W, strain chs7, hits give low values 1 | locus YHR200W, strain rpn10, hits give low values 0.961 | locus YIL066C, strain RNR3, hits give low values 0.958 | locus YIL073C, strain SPO22, hits give low values 0.964 | locus YIL125W, strain kgd1, hits give low values 0.981 | locus YIR030C, strain dcg1, hits give low values 0.966 | locus YJL092W, strain hpr5, hits give low values 0.99 | locus YJL095W, strain BCK1 (second series), hits give low values 0.993 | locus YJL095W, strain BCK1, hits give low values 0.993 and 0.928 | locus YJL115W, strain asf1, hits give low values 1 | locus YJL129C, strain trk1, hits give low values 0.922 | locus YJL134W, strain LCB3, hits give low values 0.989 | locus YJL154C, strain vps35, hits give low values 0.998 | locus YJL164C, strain tpk1, hits give low values 0.997 | locus YJL166W, strain qcr8, hits give low values 0.99 | locus YJL168C, strain set2, hits give low values 0.984 | locus YJL187C, strain SWE1 (second series), hits give low values 0.974 | locus YJR043C, strain POL32, hits give low values 0.997 | locus YJR066W, strain TOR1, hits give low values 0.878
active: locus YDR137W, strain rgp1, hits give low values 1.33 [resistant]
